Screening results (PubChem BioAssay)
TexasRed fluor – alters Texas Red total fluorescence, flagging assay interference | 0.29% of 280,000 active | TRb/SRC2 Texas Red total fluorescence interference | Potency, µM (top dose mostly 106 µM), without a hit: top-dose fluorescence change, negative = quenching | AID 1479; active means well fitted curve in either direction with a large enough effect; inconclusive means small, poorly fitted or top-dose-only effect; further: potency means the concentration at half of the fitted maximal effect; on the % scale 0 is the no-effect control and ±100 the full control effect
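Flags fluorescent or light-absorbing compounds by total fluorescence, S + 2P, at 555 nm excitation and 632 nm emission. Mixture: 20 nM Texas Red SRC2 peptide, 0.6 uM human TRb LBD, 1 uM T3, 5% DMSO; compound exposure 5 h at ambient temperature.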
ERG-DNA inh – ERG Ets/DNA interaction inhibition | P11308 | fluorescence polarization, His-ERG Ets domain / labelled DNA | Potency, µM (titrated, usually from 76.9 µM), without a hit: top-dose FP activity, negative = inhibition, hits mostly inhibitors | 0.028% of 370,000 active | AID 624246; active means well fitted inhibition curve with a large enough effect in the polarisation, with a control signal flat; inconclusive means small, poorly fitted or top-dose-only effect, or effect the other way, or a change in a side signal; inactive means no such curve, though single readings can be large or run the other way; the % refers to the polarisation;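 further: polarization taken with two DNA probes labelled with fluorescein and Texas red; potency means the concentration at half of the fitted maximal effect; % of control where 0% means no effect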
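His-tagged ERG Ets domain (1 uM in the protein solution; 300mM KCl, 50mM Tris-HCl, 1mM EDTA, 1mM DTT, pH 7.5) received compound, then a probe mix of 5 nM fluorescein-DNA and 100nM Texas-615-DNA. Fluorescence polarization was read for both dyes.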
TRb SRC2 PPI – inhibitors of human thyroid hormone receptor beta-SRC2 interaction | TRbeta-SRC2 peptide binding, fluorescence polarization; receptor liganded with 1 µM T3 | Potency, µM (highest dose often 106 µM), without a hit: top-dose activity change, negative = inhibition, hits mostly inhibitors | 0.065% of 280,000 active | P10828;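 further: potency means the concentration at half of the fitted maximal effect; plate controls were bound peptide for no effect and peptide without receptor for full effect; nearly all actives have a fitted effect of over 50% in size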
Target sequence (P10828 whole entry, looked up): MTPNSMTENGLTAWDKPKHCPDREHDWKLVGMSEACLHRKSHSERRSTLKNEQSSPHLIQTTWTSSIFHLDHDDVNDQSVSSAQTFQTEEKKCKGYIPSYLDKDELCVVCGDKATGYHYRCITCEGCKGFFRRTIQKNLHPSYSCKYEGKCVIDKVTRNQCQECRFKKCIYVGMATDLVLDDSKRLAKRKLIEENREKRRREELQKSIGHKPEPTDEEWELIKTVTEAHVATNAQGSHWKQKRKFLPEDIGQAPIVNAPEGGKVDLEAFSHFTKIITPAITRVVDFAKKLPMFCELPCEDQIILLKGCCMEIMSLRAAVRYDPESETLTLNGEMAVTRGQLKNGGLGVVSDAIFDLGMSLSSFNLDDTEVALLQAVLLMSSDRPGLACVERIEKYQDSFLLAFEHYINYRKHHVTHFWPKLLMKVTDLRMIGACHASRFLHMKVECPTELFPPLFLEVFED
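A fluorescence polarization screen tested compounds at multiple concentrations against complex formation between 0.6 uM TRb ligand-binding domain and 20 nM Texas Red SRC2 peptide, with 1 uM T3 present; readout after 5 hr.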
RGS12 GoLoco inh – blocks human Gai1 binding to RGS12 GoLoco peptide, red readout; 0.44% of 230,000 active; Gai1:RGS12 GoLoco peptide FP, rhodamine, 10 min; AID 880; Potency, µM (titrated, usually from 61.6 µM), inactives show top-dose activity, negative = inhibition, hits mostly inhibitors; P63096; active means well fitted inhibition curve with a large enough effect, not every such curve was filed as active; inactive means no such curve, though single readings can be large or run the other way; further: potency means the concentration at half of the fitted maximal effect; on the % scale 0 is the no-effect control and ±100 the full control effect; nearly all actives have a fitted effect of over 30% in size
CBFb-RUNX1 inh – CBF-beta/RUNX1 interaction disruption | AlphaScreen CBFb-His/RUNX1-biotin binding, biochemical | Potency, µM (doses to about 59.8 µM), inactives show top-dose activity, negative = inhibition, most hits filed as inhibitors | 230,000 tested, under 10 active | AID 1477; further: % of control where 0% means no effect
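CBFb-His/RUNX1-biotin, 30 nM each, preincubated 20 min RT; compound 15 min RT; Ni + streptavidin beads 50 ng each, 90 min RT; AlphaScreen read.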
An asterisk follows results filed as active; i = inactive; ? = inconclusive; · = not tested or not shown; ! = repeats disagree; [ ] = another dose, or the depositor's remark. Many of the other results were omitted from the sample, so hits are more common in it than they were. Unless noted, the call rests on the fitted dose curve; in most records, active means well fitted curve in the direction sought with a large enough effect; inconclusive means small, poorly fitted or top-dose-only effect, or another doubt; inactive means no such curve, though single readings can be large; an effect the other way counts as inactive or inconclusive.

SMILES	TexasRed fluor	ERG-DNA inh	TRb SRC2 PPI	RGS12 GoLoco inh	CBFb-RUNX1 inh
COc1ccccc1NC(=O)CC1C(=O)NCCN1C(=O)Nc1ccccc1 (centres undefined)	3%	2%	5%	3%	2%
COc1cc(OC)cc(OC)c1	-1%	·	1%	18µM*	8%
Cc1[nH]c2ccccc2c1/C=C/c1cc[n+](C)cc1	-7%	6%	-1%	2.8µM*	-4%
COC(=O)c1c(NC(=O)Cc2coc3ccc(C)cc23)sc2c1CCC2	-6%	-4%	6%	·	·
CCC#CCOCC(=S)Nc1ccccc1	-3%	·	0%	9%	8%
O=C1C=CC2=C3c4cc(O)c(O)cc4C[C@]3(O)COC2=C1	9%	·	-7%	0.25µM*	?
Cc1nc2c(c(C)nn2C(C)(C)C)c(C)c1CCC(=O)Nc1ccc(Br)cc1Br	0%	-5%	-3%	·	·
Nc1ccc(N)c(C(=O)O)c1	?	?	-18%	16µM*	·
CCN1C(=O)/C(=C/C=C2/Sc3ccc4ccccc4c3N2CCO)SC1=S	22%	79%	19%	235%	-8%
COC(=O)[C@@H]1C[C@H]1[C@@H](NC(=O)c1cnccn1)c1ccccc1	0%	·	4%	3%	0%
CCCN(CCC)c1c([N+](=O)[O-])cc(C(F)(F)F)c(N)c1[N+](=O)[O-]	-2%[201 µM]	·	-2%[201 µM]	·	·
CCC(C)NC(=O)c1ccc(-n2c(-c3ccccc3)cc3c2CCCC3)cc1 (centres undefined)	1.8µM*[quencher]	3%	-13%	·	·
C=CCNC(=O)c1n[nH]c2c1CC(C(C)(C)CC)CC2 (centres undefined)	·	-5%	·	·	·
CC1CC(OCC(O)C[N+]2(C)CCOCC2)CC(C)(C)C1 (centres undefined)	0%	7%	-4%	2.2µM*	-2%
CCc1cccc2c(C(=O)CSc3nncn3-c3ccccc3OC)c[nH]c12	89µM*[quencher]	4%	0%	-55%	-1%
O=C1CC(c2ccc(Cl)cc2)c2cc3c(cc2N1)OCCO3 (centres undefined)	-1%	-1%	1%	·	·
Cn1c(=O)c(NC2CCCCC2)c2c3c(cccc31)C(=O)c1ccccc1-2	4%	5%	3%	0.79µM*	?
Cc1ccc(-c2nc(C)c(CCNC(=O)C(=O)Nc3ccc(C)c(Cl)c3)s2)cc1	1%	4%	1%	·	·
Nc1nc(N2CCN(Cc3ccccc3)CC2)n[nH]1	-4%	35µM*	-4%	9%	-1%
COc1ccccc1CNS(=O)(=O)c1ccc2c(c1)CC(C)N2C(=O)C1CCC1 (centres undefined)	22µM*[quencher]	-4%	-10%	·	·
CCc1ccc(S(=O)(=O)/N=C2/C=C(Sc3ncn[nH]3)C(=O)c3ccccc32)cc1	-21%	-6%	20µM*	-26%	?
Nc1ncc(N=Nc2cc(C(=O)O)ccc2Cl)s1	71µM*[quencher]	-3%	19%	-2%	?
Cc1c(Cl)cccc1Cl	0%[201 µM]	·	0%[201 µM]	·	·
CCOC(=O)C1CCN(C(=O)c2ccc3c(c2)sc2nc(-c4ccc(OC)cc4)cn23)CC1	316µM*[quencher]	-5%	-22%	·	·
Cc1cc(O)ccc1C1(c2ccc(O)cc2C)OC(=O)c2ccccc21	1%	-4%	-8%	-2%	-6%
SMILES	TexasRed fluor	ERG-DNA inh	TRb SRC2 PPI	RGS12 GoLoco inh	CBFb-RUNX1 inh
O=C(Cn1cc2c(n1)CCCC2)NCc1cccs1	2%	-11%	-15%	13%	3%
CCOc1ccccc1NC(=O)c1c(NCc2sccc2C)sc2c1CCC(C)C2 (centres undefined)	0.14µM*[quencher]	4%	?	·	·
CCCS(=O)(=O)N1CC(=O)N(c2ccc(C)c(Cl)c2)C(C)(C(=O)NC2CCCCCC2)C1 (centres undefined)	2%	-3%	-2%	·	·
CCOc1ccc(-c2cn3c(n2)sc2cc(C(=O)NCCc4ccc(OC)c(OC)c4)ccc23)cc1	0%	0%	3%	·	·
COc1ccc(CNc2nc(-c3ccco3)nn2C(=O)CC(C)C)cc1	79µM*[quencher]	0%	-13%	·	·
COC(=O)c1cccc(C)c1S(=O)(=O)NC(=O)Nc1nc(OCC(F)(F)F)nc(N(C)C)n1	-1%[201 µM]	·	-3%[201 µM]	·	·
CCOc1ccc(C2=Cc3cc(OC)c(OC)cc3C(=C(Cl)Cl)O2)cc1	-19%	·	28µM*	-10%	-6%
c1ccc2cc3ccccc3cc2c1	-5%[201 µM]	·	-2%[201 µM]	·	·
Cc1ccc(NC(=O)N2CCc3cc(S(=O)(=O)N4CCC(C)CC4)ccc32)cc1F	28µM*[quencher]	0%	-17%	·	·
CCc1ccc(CNc2ccc(O)cc2)cc1	0%	-9%	-13%	14µM*	-10%
Cn1nc(C(=O)Nc2ccc(F)c(Cl)c2)c2c1-c1ccccc1S(=O)(=O)C2	0.0063µM*[quencher]	-4%	-25%	·	·
COC(=O)c1sccc1S(=O)(=O)N1CCN(c2ccccc2)CC1	0%	8%	8%	·	·
CCn1c(C)[n+](CC)c2ccc(S(=O)(=O)NC)cc21	-1%	1%	-14%	18%	13%
Cn1nnnc1SCCCNCc1cccc(OCc2ccc(F)cc2)c1	0.89µM*[quencher]	0%	-26%	·	·
CCOc1c(Cl)cc(Cl)cc1CNCCSc1nnnn1C	8.9µM*[quencher]	-11%	-8%	·	·
CC(C)Cc1c(C(=O)O)c(C(F)F)nc(C(F)(F)F)c1C1=NCCS1	-2%[201 µM]	·	0%[201 µM]	·	·
COc1ccc(CNc2nc(-c3ccc(C(=O)N(C)C)cc3)nc3ccccc23)c(OC)c1	-10%	·	6%	-4%	·
O=S(=O)(O)c1cc(O)c2c(N=Nc3ccc(Nc4ccccc4)c4c(S(=O)(=O)O)cccc34)cc(S(=O)(=O)O)cc2c1	20µM*[quencher]	·	15%	·	·
CCCSc1ncc(Cl)c(C(=O)N(Cc2ccc(N(C)C)cc2)C2CCS(=O)(=O)C2)n1 (centres undefined)	4.5µM*[quencher]	-1%	-13%[53 µM]	·	·
Nc1cc([N+](=O)[O-])ccc1O	0.11µM*![quencher]	-5%	7%[201 µM]	-1%	5%
CCOc1cccc2sc(N(CCN(CC)CC)C(=O)c3ccco3)nc12	14µM*[quencher]	1%	-11%	·	·
Cc1c(NC(=O)CSc2nncn2-c2ccccc2)c(=O)n(-c2ccccc2)n1C	·	5%	·	·	·
COc1cc(/C=C2\S/C(=N/S(=O)(=O)Cc3ccccc3)NC2=O)c([N+](=O)[O-])cc1OC	-5%	0%	-1%	11%	-2%
COc1ccc2[nH]c3c4c(ccc3c2c1)C(=O)C=CC4=O	-14%	44%	-7%	22µM*	-19%
CCCN(CCC)C(=O)Cn1c(=O)n(-c2ccc(CC)cc2)c(=O)c2c3c(sc21)CCC3	0.2µM*[quencher]	-10%	-6%	·	·
N#C/C(=C/C1=C(N2CCOCC2)C(=C/c2ccccc2)/CC1)C(=O)Nc1ccccc1F	·	52%	·	·	·
CCOC(=O)c1c(C)[nH]c(C)c1S(=O)(=O)NCC(=O)NCc1ccccc1C	1%	-19%	0%	·	·
COc1ccccc1NOC(=O)CCOc1ccccc1	·	-11%	·	·	·
Cc1cccc(C)c1OCC(=O)Nc1ccc(S(=O)(=O)Nc2ccccn2)cc1	71µM*[quencher]	-6%	-6%	-4%	-18%
